Source: PubChem BioAssay (NCI)
About 79,000 compounds went through this panel and 15% of them were active in at least one assay; those are over-represented in the sample as a whole. Cut-off read from the data, not from the text of the source: active = growth inhibition above about 70%; inactive = the rest.

Columns and labels:
[1] = NCI Yeast Anticancer Drug Screen. Data for the rad50 strain (AID 155);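 note: 0% = growth of vehicle-only cultures of the same strain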; conditions: S. cerevisiae rad50 strain growth inhibition; at 50.0 µM; stronger effect = higher value
How it was run: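 Cells are treated with compound, grown, and their growth is then scored against vehicle-only cultures of the same repair-deficient yeast strain.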

[2] = NCI Yeast Anticancer Drug Screen. Data for the mec2-1 strain (AID 157); conditions: S. cerevisiae mec2-1 strain, at 50.0 µM, stronger effect = higher value
How it was run: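 Test agents were screened against the mec2-1 yeast strain, with defined DNA repair or cell cycle alteration. Growth was scored as inhibition against vehicle-only controls.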

[3] = NCI Yeast Anticancer Drug Screen. Data for the sgs1 mgt1 strain (AID 161);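 note: 0% = growth of cultures given vehicle only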; conditions: S. cerevisiae sgs1 mgt1 strain, at 50.0 µM, stronger effect = higher value
How it was run: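 Test agents were incubated with a DNA-repair-mutant yeast strain. Growth was then read and compared against vehicle-treated controls.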

[4] = NCI Yeast Anticancer Drug Screen. Data for the cln2 rad14 strain (AID 165);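 note: 0% = growth equal to vehicle treated cultures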; conditions: S. cerevisiae cln2 rad14 strain, at 50.0 µM, stronger effect = higher value
How it was run: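 Growth of compound-exposed yeast (cln2 rad14 genotype) measured and expressed as inhibition relative to vehicle.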

[5] = NCI Yeast Anticancer Drug Screen. Data for the bub3 strain (AID 167); conditions: S. cerevisiae bub3 mutant strain, at 50.0 µM, stronger effect = higher value
How it was run: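 Part of a panel of yeast mutants defective in DNA damage repair or cell cycle regulation. Each strain is grown with compound, and inhibition is calculated relative to solvent-treated cultures.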

[6] = NCI Yeast Anticancer Drug Screen. Data for the mlh1 rad18 strain (AID 175); conditions: S. cerevisiae mlh1 rad18 strain growth inhibition; at 50.0 µM; stronger effect = higher value
How it was run: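 In this whole-cell yeast screen, a strain with altered DNA damage repair is challenged with compound, and its growth is measured against matched vehicle-treated controls.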

Measured: growth inhibition

COC(=O)CC(=O)C=P(c1ccccc1)(c1ccccc1)c1ccccc1
inactive: [1] -3.2% | [2] -4.15% | [3] -3.15% | [4] 6.3% | [5] -17.5% | [6] -2.15%

CCOc1ccc(OCC)c(N)c1
inactive: [1] -25.9% | [2] 2.1% | [3] -2.5% | [4] -44% | [5] 10.2% | [6] -19.5%

Cc1ccc(NC(=O)NC23CC4CC(CC(F)(C4)C2)C3)cc1
inactive: [1] 20.1% | [2] 4.45% | [3] -34% | [4] 0.25% | [5] -3.65% | [6] -12.3%

CCCCCC(=C/c1ccccc1)/C=N/N1CCN(/N=C/C(=C/c2ccccc2)CCCCC)CC1
inactive: [1] 32.1% | [2] 10.8% | [3] 22.4% | [4] 3.2% | [5] -0.85% | [6] 11.2%

O=C(c1ccc(CSc2ccc(Cl)cc2)o1)N1CCOCC1
inactive: [1] 23.9% | [2] 12% | [3] 45.5% | [4] 24.2% | [5] 32.6% | [6] 26.6%

O=C(c1ccccc1)c1ccc2cccc3c2c1CC3
inactive: [1] 40.2% | [2] 14.6% | [3] 32.1% | [4] 20.8% | [5] 51.6% | [6] 34.4%

CC(C)(C)NC(=O)C12C3C4C1C1C2C3C41C(=O)NC(C)(C)C (configuration not stated)
inactive: [1] -19.3% | [2] -9% | [3] -15.9% | [4] -39.7% | [5] -26.1% | [6] -19.5%

CCCCCCC1NN(C(C)=O)C(CCCCCC)NN1C(C)=O (configuration not stated)
inactive: [1] 10.5% | [2] -4.1% | [3] 7.65% | [4] 49.1% | [5] 7.1% | [6] -3.75%

CCCCCc1nnc2n1N=C(c1ccc(Cl)cc1)CS2
inactive: [1] -26.6% | [2] -13.9% | [3] -2.5% | [4] 4.1% | [5] -17.6% | [6] 3.5%

COC(=O)c1c([N+](=O)[O-])ncn1C1CC(OC(C)=O)C(COC(C)=O)O1 (configuration not stated)
inactive: [1] 15.2% | [2] -4.9% | [3] -1.9% | [4] -30.8% | [5] -17.7% | [6] 5.25%

O=[N+]([O-])c1cccc(NC(c2ccccc2)S(=O)(=O)O)c1 (configuration not stated)
inactive: [1] -5.15% | [2] -18.6% | [3] 9.65% | [4] 18.9% | [5] 8.75% | [6] 5.15%

COC(=O)c1cc(C(C)O)nc2ccccc12 (configuration not stated)
inactive: [1] 4.95% | [2] 3.95% | [3] 6.25% | [4] 0.65% | [5] 27% | [6] 6.35%

CO/N=C(\C(=O)OC(=NC1CCCCC1)NC1CCCCC1)c1csc(NC(c2ccccc2)(c2ccccc2)c2ccccc2)n1
inactive: [1] -5.15% | [2] -7.85% | [3] -5.4% | [4] -7.8% | [5] -0.3% | [6] -6.5%

CC1CC(C)OC2(CCCC2)O1 (configuration not stated)
inactive: [1] 8.45% | [2] -8.05% | [3] 2.2% | [4] -12.8% | [5] 4.05% | [6] -5.3%

CC1C(O)C(c2ccccc2)(c2ccccc2)C(C)CN1C (configuration not stated)
inactive: [1] -5.65% | [2] -4.95% | [3] 4.15% | [4] 4.65% | [5] -2.6% | [6] 3.45%

CCCC(C)c1ccc(C(=O)O)cc1 (configuration not stated)
inactive: [1] 10.2% | [2] -10.7% | [3] 4.45% | [4] 11.2% | [5] -18.1% | [6] 20.9%

CC(=O)OCC1OC(n2cnc3c(N)ncnc32)C2OC(C)(C)OC12 (configuration not stated)
inactive: [1] 11.4% | [2] -30.2% | [3] -19.1% | [4] 1.45% | [5] -1.9% | [6] -12.8%

COC(=O)c1ccccc1NC(=O)N(c1ccccc1)c1ccccc1
inactive: [1] 1.35% | [2] -3.45% | [3] 14.4% | [4] -12.2% | [5] 17.8% | [6] -1.55%

CC(C)Oc1ccc(C(=O)OCCC(C)N2CCCC2)cc1 (configuration not stated)
inactive: [1] 40.9% | [2] 36.7% | [3] 53.2% | [4] 31.5% | [5] 46.4% | [6] 27.9%

C=CCCC1CN2CCc3cc(OC)c(OC)cc3C2CC1=O (configuration not stated)
inactive: [1] 15.3% | [2] 16.1% | [3] 10.6% | [4] -41.7% | [5] 28.4% | [6] 20.1%

COC(=O)NCP(=O)(CNC(=O)OC)CNC(=O)OC
inactive: [1] 13.8% | [2] 1.4% | [3] -1.35% | [4] 8.65% | [5] -4% | [6] 10.7%

O=C(N/N=C\C(F)(F)F)c1ccncc1
inactive: [1] 0.85% | [2] -10.8% | [3] 4.65% | [4] -25% | [5] 1.5% | [6] 24.1%

COC(=O)C1CC23CCCC12CC3 (configuration not stated)
inactive: [1] 21.6% | [2] -1.25% | [3] 2.3% | [4] -66.7% | [5] 8.05% | [6] -7.05%

Cc1ccc2ncccc2c1
inactive: [1] -2.75% | [2] -18.1% | [3] 1.8% | [4] -12.4% | [5] 3.9% | [6] -6.45%

O=c1nc(NC2CC2)ccn1C1OC(CO)C(O)C1O (configuration not stated)
inactive: [1] -3.75% | [2] -4.25% | [3] -1% | [4] -0.25% | [5] 4.35% | [6] -20.9%

N#Cc1cccc(N2C(=O)C3C4C=CC(C3C2=O)C2C(=O)N(c3cccc(C#N)c3)C(=O)C42)c1 (configuration not stated)
inactive: [1] -8.5% | [2] -0.65% | [3] -6.25% | [4] 26.6% | [5] -0.35% | [6] -18.4%

CC(C)(C#CCOC(=O)c1ccc([N+](=O)[O-])cc1)OC(=O)c1ccc([N+](=O)[O-])cc1
inactive: [1] 9.25% | [2] -3.7% | [3] 18.5% | [4] 32.1% | [5] 1.5% | [6] 5.35%

COc1ccc(CNc2cnc3ccc(N)cc3n2)cc1OC
inactive: [1] -36.9% | [2] -55.1% | [3] -40.2% | [4] 5.55% | [5] -25% | [6] -30.9%

CCCCCCCCc1cc(CN2CCOCC2)c(O)c(CN2CCOCC2)c1
inactive: [1] 25.1% | [2] 14.6% | [3] 22.2% | [4] 24.4% | [5] 12.8% | [6] 21.6%

Clc1ccc(C(Cl)(Cl)C(Cl)(Cl)Cl)cc1
inactive: [1] 6.65% | [2] 40.4% | [3] -2.15% | [4] -61.2% | [5] 40% | [6] 44.1%

CN(C)CCC(=O)c1cccc(O)c1
inactive: [1] -27.9% | [2] -19% | [3] -6.4% | [4] -37.6% | [5] -9.45% | [6] -10.2%

Oc1ccc2ccccc2c1
inactive: [1] -10.3% | [2] -27.8% | [3] -14.8% | [4] -21.4% | [5] -16.4% | [6] 20.9%

C=CCON(C)c1ccc([N+](=O)[O-])cc1[N+](=O)[O-]
inactive: [1] 15.3% | [2] -0.9% | [3] 16.1% | [4] -43.9% | [5] -1.05% | [6] 13.8%

CCN(CC)C(=O)C(C)=O
inactive: [1] 8.55% | [2] 1.6% | [3] -12.4% | [4] 12.9% | [5] 1.2% | [6] 12.9%

CCC(c1ccccc1)C(C(=O)O)C(=O)O (configuration not stated)
inactive: [1] 5.95% | [2] -5.35% | [3] 0.55% | [4] -16.8% | [5] 6.35% | [6] 6.65%

COc1ccc(NC(=O)/C(Cc2cc(=O)oc3cc(O)ccc23)=N\NC(C)(C)C)c(OC)c1
inactive: [1] -4.4% | [2] 2.8% | [3] 9.3% | [4] 4% | [5] -1.8% | [6] 7.3%

COC1CCC2C(C1)C(C1CCCCC1)C1CCCCC1C2C1CCCCC1 (configuration not stated)
inactive: [1] -1.1% | [2] 8.05% | [3] -14.6% | [4] -7.25% | [5] -0.9% | [6] -7.65%

Nc1nc(N)nc(CCC(Br)(Br)Br)n1
inactive: [1] 26.6% | [2] 4.75% | [3] 30.8% | [4] 19.9% | [5] 21.9% | [6] 11.1%

O=C(/C=C/c1ccccc1)c1ccc(Oc2ccccc2)cc1
inactive: [1] -13.2% | [2] -12.8% | [3] -12.9% | [4] -39.5% | [5] 7.5% | [6] -14.8%

O=C(Nc1ccc(C(=O)O)cc1)OCc1ccccc1
inactive: [1] 1.65% | [2] 8.75% | [3] 15.5% | [4] -36% | [5] 2.5% | [6] -7.7%

CCCCN=C(NC#N)NCCCC
inactive: [1] -27.6% | [2] 7.9% | [3] -31.2% | [4] -0.1% | [5] -25.4% | [6] -13.8%

CCN(CC)CCN(C(=S)Nc1ccccc1)c1ccccc1
inactive: [1] 5% | [2] 28.1% | [3] 17.6% | [4] -10.1% | [5] 9.5% | [6] 27.4%
